Reference: PubChem BioAssay
The source made the active and inactive calls.

Test: basal MM1S mitochondrial membrane potential changes, profiling panel, cell-based, JC-1 fluorescence, 24 h, 100 nL compound (AID 1170)
Conditions: higher = more signal
Note: test concentration not given here.

Row | SMILES | z-score
1 | [N-]=[N+]=NCc1ccccc1[C@H]1OC(c2ccc(OCCCO)cc2)=N[C@@]1(Cc1ccccc1N=[N+]=[N-])C(=O)O | -0.596
2 | C=CCN1C(=O)[C@]2(O[C@H](CCO)[C@@H]([Si](C)(C)c3ccc(OC)cc3)[C@@H]2C)c2cc(N3C(=O)c4ccccc4Oc4ccccc43)ccc21 | -2.15
3 | CCOC(=O)C[C@H]1[C@H](OC(=O)c2ccc(-c3ccccc3)cc2)[C@@H](NC(=O)C2CCCCC2)c2cc(OCCCO)ccc2N1C(=O)Cc1ccc(OC)cc1 | 0.488
4 | C=CCNC(=O)[C@@H]1[C@H]2C(=O)O[C@H](c3ccccc3)[C@H](c3ccccc3)N2[C@H](c2ccc(OCCO)cc2)[C@@]12C(=O)Nc1ccc(C#CCNC(N)=O)cc12 | 1.23
5 | CC(C)Cc1ccc(CN2CC[C@@H](NC(=O)c3ccccc3)C2)cc1 | -1.38
6 | CC(=O)NCCCC[C@@H]1NC(=O)[C@H]2C[C@@H](C(=O)NCCCCCN)[C@@H](c3ccc(O)cc3)N2C1=O | 0.353
7 | CCCNC(=O)[C@@]1(Sc2ccc(C)cc2)CC(=O)N(Cc2cc(C(F)(F)F)cc(C(F)(F)F)c2)[C@@H]1c1ccc(CO)cc1 | -0.765
8 | Cc1ccc(S[C@]2(C(=O)NCc3ccccc3)CC(=O)N(Cc3ccccc3C(F)(F)F)[C@@H]2c2ccc(CO)cc2I)cc1 | -0.518
9 | CCc1cccc(NC(=O)O[C@H]2[C@H](OC(=O)Nc3ccccc3-c3ccccc3)[C@H](OC(=O)Nc3ccccc3-c3ccccc3)[C@@H](OC)O[C@@H]2CO)c1 | -1
10 | Cc1ccc(S[C@]2(C(=O)NCC(C)C)CC(=O)N(C(C)C)[C@@H]2c2ccc(CO)cc2I)cc1 | -1.19
11 | COC(=O)C(CC#Cc1ccc2c(c1)[C@]1(C(=O)N2)[C@H](C(=O)N2CCCCCCC2)[C@H]2C(=O)O[C@H](c3ccccc3)[C@H](c3ccccc3)N2[C@@H]1c1ccc(OCCO)cc1)C(=O)OC | -1.44
12 | O=C1NC(=O)C2C1C=CC(C(O)C1CCCCC1)N2Nc1ccccn1 (stereo not given) | -0.9
13 | CN1C(=O)C2C=CC(C(O)c3ccc(I)cc3)N(N(c3ccccc3)c3ccccc3)C2C1=O (stereo not given) | -0.752
14 | COC(=O)[C@]1(Cc2ccccc2N=[N+]=[N-])N=C(c2ccc(OCCCO)cc2)O[C@@H]1c1ccccc1CN=[N+]=[N-] | -2.61
15 | COC(=O)[C@@]1(Cc2ccc(F)cc2)[C@H]2c3cc(C(=O)N(C)C)n(Cc4ccc(C(F)(F)F)nc4)c3C[C@H]2CN1C(=O)c1ccccc1 | -1.48
16 | C=C(CCCC)/C(=C/C[C@@H](OC(C)=O)c1ccc(OCCO)cc1)c1cc(C(=O)OC)ccc1OC | -1.3
17 | COc1ccc([Si](C)(C)[C@@H]2[C@@H](CC(=O)N3Cc4ccccc4C[C@H]3CO)O[C@]3(C(=O)N(Cc4ccc(I)cc4)c4ccccc43)[C@H]2C)cc1 | 0.122
18 | C=CCNC(=O)[C@@H]1[C@H]2C(=O)O[C@H](c3ccccc3)[C@H](c3ccccc3)N2[C@H](c2ccc(O)cc2)[C@@]12C(=O)Nc1ccc(C#CC3=CCCCC3)cc12 | -1.2
19 | COCCOC(=O)N1C(=O)[C@@]2(c3cc(C#CCCO)ccc31)[C@H](C(=O)N1CCN(c3ncccn3)CC1)[C@H]1C(=O)O[C@H](c3ccccc3)[C@H](c3ccccc3)N1[C@@H]2c1ccc(OCCO)cc1 | -1.02
20 | O=C1N(Cc2ccccc2)Cc2ccccc2C[C@@]12COC(c1ccc(OCCCO)cc1)=N2 | -1.91
21 | [N-]=[N+]=NCc1ccccc1[C@H]1OC(c2ccc(OCCCO)cc2)=N[C@@]1(Cc1ccccc1N=[N+]=[N-])C(=O)N1CCOCC1 | -2.14
22 | CO[C@H]1O[C@H](CO)[C@@H](OC(=O)Nc2cccc(F)c2)[C@H](OC(=O)Nc2ccc3c(c2)OCO3)[C@@H]1OC(=O)Nc1ccc2c(c1)OCO2 | -0.964
23 | [N-]=[N+]=Nc1ccccc1C[C@@]1(C(=O)NCc2ccccc2)N=C(c2ccc(OCCCO)cc2)O[C@@H]1c1ccccc1 | -0.738
24 | C=C[C@H](C)[C@@H](OC(=O)Nc1ccc(SC)cc1)c1ccc(OCCO)cc1 | -0.114
25 | COc1ccc(C#Cc2ccc3c(c2)[C@]2(C(=O)N3)[C@H](c3ccccc3OCCO)N3[C@H](c4ccccc4)[C@H](c4ccccc4)OC(=O)[C@H]3[C@@H]2C(=O)NC[C@H](O)c2ccccc2)cc1 | -1.66

Test: A549 lung cancer cell viability effects, profiling panel, resazurin fluorescence, 24 h, PK04 Diversity Set (AID 1171)
Conditions: higher = more signal, called active from +8 up or from −8 down

Row | SMILES | z-score
26 | COCCOC(=O)N1C(=O)[C@@]2(c3cc(C#CCC(C(=O)OC)C(=O)OC)ccc31)[C@H](c1ccc(O)cc1)N1[C@H](c3ccccc3)[C@H](c3ccccc3)OC(=O)[C@H]1[C@@H]2C(=O)N1CCc2cc(OC)c(OC)cc2C1 | 0.742 (inactive)
27 | C[C@]1(C(=O)O)c2ccccc2C(=O)N(Cc2cc(C(F)(F)F)cc(C(F)(F)F)c2)[C@H]1c1ccc(CO)cc1 | 0.449 (inactive)
28 | O=C(N1CCOCC1)[C@]1(CCS(=O)(=O)c2ccccc2)N=C(c2ccc(OCCCO)cc2)O[C@@H]1c1ccccc1 | 0.54 (inactive)
29 | CC1(C)OB(/C=C\CC(OC(=O)c2ccncc2)c2ccccc2)OC1(C)C (stereo not given) | 0.0383 (inactive)
30 | COC(=O)[C@]1(Cc2ccccc2CN=[N+]=[N-])N=C(c2ccc(OCCCO)cc2)O[C@@H]1c1ccccc1N=[N+]=[N-] | -2.73 (inactive)
31 | CC(C)(C)OC(=O)CC[C@@]1(C(=O)N2CCOCC2)N=C(c2ccc(OCCCO)cc2)O[C@@H]1c1ccccc1CN=[N+]=[N-] | 0.792 (inactive)
32 | COC(=O)[C@@]1(Cc2ccccc2)[C@H]2c3cc(C(=O)N(C)C)n(Cc4ccc(Cl)c(C(F)(F)F)c4)c3C[C@H]2CN1C(=O)c1ccccc1 | -1.6 (inactive)
33 | CN1C(=O)C2C(C1=O)C1C=C(CCCO)C2C(C2CC2)N1C (stereo not given) | -1.61 (inactive)
34 | CO[C@H]1O[C@H](CO)[C@@H](OC(=O)CCc2ccccc2)[C@@H]2OC(=O)[C@@H](Cc3ccc4ccccc4c3)C/C=C/C[C@H](Cc3ccc4ccccc4c3)C(=O)O[C@@H]12 | -1.39 (inactive)
35 | C=C(C(=O)CC[C@@H](OC(=O)c1ccccc1-c1ccccc1C(=O)O)c1ccc(OCCO)cc1)C(C)C | -0.0237 (inactive)
36 | [N-]=[N+]=NCc1ccccc1[C@H]1OC(c2ccc(OCCCO)cc2)=N[C@@]1(Cc1ccccc1N=[N+]=[N-])C(=O)O | 0.216 (inactive)
37 | C=CCN1C(=O)[C@]2(O[C@H](CCO)[C@@H]([Si](C)(C)c3ccc(OC)cc3)[C@@H]2C)c2cc(N3C(=O)c4ccccc4Oc4ccccc43)ccc21 | -5.48 (inactive)
38 | CCOC(=O)C[C@H]1[C@H](OC(=O)c2ccc(-c3ccccc3)cc2)[C@@H](NC(=O)C2CCCCC2)c2cc(OCCCO)ccc2N1C(=O)Cc1ccc(OC)cc1 | -0.0129 (inactive)
39 | C=CCNC(=O)[C@@H]1[C@H]2C(=O)O[C@H](c3ccccc3)[C@H](c3ccccc3)N2[C@H](c2ccc(OCCO)cc2)[C@@]12C(=O)Nc1ccc(C#CCNC(N)=O)cc12 | 0.36 (inactive)
40 | CC(C)Cc1ccc(CN2CC[C@@H](NC(=O)c3ccccc3)C2)cc1 | 0.247 (inactive)
41 | CC(=O)NCCCC[C@@H]1NC(=O)[C@H]2C[C@@H](C(=O)NCCCCCN)[C@@H](c3ccc(O)cc3)N2C1=O | -0.0632 (inactive)
42 | CCCNC(=O)[C@@]1(Sc2ccc(C)cc2)CC(=O)N(Cc2cc(C(F)(F)F)cc(C(F)(F)F)c2)[C@@H]1c1ccc(CO)cc1 | 0.149 (inactive)
43 | Cc1ccc(S[C@]2(C(=O)NCc3ccccc3)CC(=O)N(Cc3ccccc3C(F)(F)F)[C@@H]2c2ccc(CO)cc2I)cc1 | 1.15 (inactive)
44 | CCc1cccc(NC(=O)O[C@H]2[C@H](OC(=O)Nc3ccccc3-c3ccccc3)[C@H](OC(=O)Nc3ccccc3-c3ccccc3)[C@@H](OC)O[C@@H]2CO)c1 | -0.684 (inactive)
45 | Cc1ccc(S[C@]2(C(=O)NCC(C)C)CC(=O)N(C(C)C)[C@@H]2c2ccc(CO)cc2I)cc1 | 0.677 (inactive)
46 | COC(=O)C(CC#Cc1ccc2c(c1)[C@]1(C(=O)N2)[C@H](C(=O)N2CCCCCCC2)[C@H]2C(=O)O[C@H](c3ccccc3)[C@H](c3ccccc3)N2[C@@H]1c1ccc(OCCO)cc1)C(=O)OC | 1.29 (inactive)
47 | O=C1NC(=O)C2C1C=CC(C(O)C1CCCCC1)N2Nc1ccccn1 (stereo not given) | -0.606 (inactive)
48 | CN1C(=O)C2C=CC(C(O)c3ccc(I)cc3)N(N(c3ccccc3)c3ccccc3)C2C1=O (stereo not given) | -0.614 (inactive)
49 | COC(=O)[C@]1(Cc2ccccc2N=[N+]=[N-])N=C(c2ccc(OCCCO)cc2)O[C@@H]1c1ccccc1CN=[N+]=[N-] | -2.26 (inactive)
50 | COC(=O)[C@@]1(Cc2ccc(F)cc2)[C@H]2c3cc(C(=O)N(C)C)n(Cc4ccc(C(F)(F)F)nc4)c3C[C@H]2CN1C(=O)c1ccccc1 | -0.695 (inactive)
51 | C=C(CCCC)/C(=C/C[C@@H](OC(C)=O)c1ccc(OCCO)cc1)c1cc(C(=O)OC)ccc1OC | 0.293 (inactive)
52 | COc1ccc([Si](C)(C)[C@@H]2[C@@H](CC(=O)N3Cc4ccccc4C[C@H]3CO)O[C@]3(C(=O)N(Cc4ccc(I)cc4)c4ccccc43)[C@H]2C)cc1 | -0.663 (inactive)
53 | C=CCNC(=O)[C@@H]1[C@H]2C(=O)O[C@H](c3ccccc3)[C@H](c3ccccc3)N2[C@H](c2ccc(O)cc2)[C@@]12C(=O)Nc1ccc(C#CC3=CCCCC3)cc12 | -1.48 (inactive)
54 | COCCOC(=O)N1C(=O)[C@@]2(c3cc(C#CCCO)ccc31)[C@H](C(=O)N1CCN(c3ncccn3)CC1)[C@H]1C(=O)O[C@H](c3ccccc3)[C@H](c3ccccc3)N1[C@@H]2c1ccc(OCCO)cc1 | 0.427 (inactive)
55 | O=C1N(Cc2ccccc2)Cc2ccccc2C[C@@]12COC(c1ccc(OCCCO)cc1)=N2 | -2.8 (inactive)
